Measurements published in PubChem BioAssay (Tox21).
Results filed as inconclusive are left out. A call without a number means that no potency is given here. Active and inactive are the calls of the source. Unless noted, the call rests on the fitted dose curve; in most records, active means well fitted curve in the direction sought with a large enough effect in the repeat runs; inconclusive means weak or mixed curves; inactive means no such curve, though single readings can be large; an effect the other way counts as inactive or inconclusive.

How the values were obtained:
[1] = qHTS assay to test for compound auto fluorescence at 535 nm (green) in HEK293 cells (AID 720680)
[2] = qHTS assay to test for compound auto fluorescence at 460 nm (blue) in HEK293 cell free culture (AID 720681)
In short: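 Blue fluorescence (Ex 405/Em 460 nm, triamterene-equivalent) was read immediately after pin transfer of compound or DMSO into medium (DMEM, 10% FBS) without cells.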

[3] = qHTS assay to test for compound auto fluorescence at 535 nm (green) in HEK293 cell free culture (AID 720682)
In short: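 Steps: dispense DMEM/10% FBS into empty wells; pin in compound or DMSO; measure fluorescence at 485/535 nm. Values are fluorescein equivalents.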

[4] = qHTS assay to test for compound auto fluorescence at 590 nm (red) in HEK293 cell free culture (AID 720683)
In short: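 Red-channel autofluorescence of compounds in culture medium (DMEM, 10% FBS), no cells, measured at 540/590 nm. Rose Bengal sodium is the reference fluorophore for equivalence.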

[5] = qHTS assay to test for compound auto fluorescence at 590 nm (red) in HepG2 cell free culture (AID 720684)
In short: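 No cells present: MEM + 10% FBS only. Compound pinned in, red label read (540/590 nm). Activity = fluorescence equivalent to Rose Bengal sodium.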

[6] = qHTS assay to test for compound auto fluorescence at 460 nm (blue) in HepG2 cell free culture (AID 720685)
In short: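 Cell-free plates of MEM plus 10% FBS received 23 nL compound or DMSO vehicle; blue-channel (405/460 nm) intensity scored against triamterene as reference fluorophore.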

[7] = qHTS assay to test for compound auto fluorescence at 535 nm (green) in HepG2 cell free culture (AID 720686)
[8] = qHTS assay to test for compound auto fluorescence at 460 nm (blue) in HepG2 cells (AID 720687)
In short: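 Blue-channel autofluorescence (Ex/Em 405/460 nm, triamterene-equivalent) was measured after 1 hr compound exposure at 37 C, 5% CO2. Cells were HepG2, plated overnight at 37 C in MEM plus 10% FBS.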

[9] = qHTS assay to identify small molecule antagonists of the glucocorticoid receptor (GR) signaling pathway - cell viability counter screen (AID 720693); further: nearly all actives have a fitted effect of over 55% in size; further: potency means the concentration at half of the fitted maximal effect
[10] = qHTS assay for identifying genotoxic compounds that show differential cytotoxicity against isogenic chicken DT40 cell lines with known DNA damage response pathways - wild type cell line (AID 743012); further: nearly all actives have a fitted effect of over 60% in size; further: potency means the concentration at half of the fitted maximal effect
In short: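 Viability of DNA repair-proficient chicken DT40 cells was assessed by CellTiter-Glo luminescence following 40 h compound exposure at 37 C/5% CO2.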

[11] = qHTS assay for identifying genotoxic compounds that show differential cytotoxicity against isogenic chicken DT40 cell lines with known DNA damage response pathways - Rev3 mutant cell line (AID 743014); further: nearly all actives have a fitted effect of over 55% in size; further: potency means the concentration at half of the fitted maximal effect
[12] = qHTS assay for identifying genotoxic compounds that show differential cytotoxicity against isogenic chicken DT40 cell lines with known DNA damage response pathways - Rad54/Ku70 mutant cell line (AID 743015); further: nearly all actives have a fitted effect of over 60% in size; further: potency means the concentration at half of the fitted maximal effect
[13] = qHTS assay to identify small molecule antagonists of the androgen receptor (AR) signaling pathway - cell viability counter screen (AID 743033; further: nearly all actives have a fitted effect of over 45% in size; further: potency means the concentration at half of the fitted maximal effect)
[14] = qHTS assay to identify small molecule antagonists of the androgen receptor (AR) signaling pathway using the MDA cell line - cell viability counter screen (AID 743041; further: nearly all actives have a fitted effect of over 45% in size; further: potency means the concentration at half of the fitted maximal effect)
In short: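 Using the breast carcinoma line MDA-kb2 AR-luc, test chemicals were co-incubated with R1881 for 16 h; CellTiter-Fluor reagent, added at 15.5 h, provided a fluorescence measure of live cells.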

[15] = molecular target: Androgen receptor (Homo sapiens) (UniProt P10275); assay: qHTS assay to identify small molecule agonists of the androgen receptor (AR) signaling pathway using the MDA cell line (AID 743040; further: nearly all actives have a fitted effect of over 20% in size; further: potency means the concentration at half of the fitted maximal effect)
Androgen receptor (Homo sapiens), sequence (P10275 whole entry, looked up): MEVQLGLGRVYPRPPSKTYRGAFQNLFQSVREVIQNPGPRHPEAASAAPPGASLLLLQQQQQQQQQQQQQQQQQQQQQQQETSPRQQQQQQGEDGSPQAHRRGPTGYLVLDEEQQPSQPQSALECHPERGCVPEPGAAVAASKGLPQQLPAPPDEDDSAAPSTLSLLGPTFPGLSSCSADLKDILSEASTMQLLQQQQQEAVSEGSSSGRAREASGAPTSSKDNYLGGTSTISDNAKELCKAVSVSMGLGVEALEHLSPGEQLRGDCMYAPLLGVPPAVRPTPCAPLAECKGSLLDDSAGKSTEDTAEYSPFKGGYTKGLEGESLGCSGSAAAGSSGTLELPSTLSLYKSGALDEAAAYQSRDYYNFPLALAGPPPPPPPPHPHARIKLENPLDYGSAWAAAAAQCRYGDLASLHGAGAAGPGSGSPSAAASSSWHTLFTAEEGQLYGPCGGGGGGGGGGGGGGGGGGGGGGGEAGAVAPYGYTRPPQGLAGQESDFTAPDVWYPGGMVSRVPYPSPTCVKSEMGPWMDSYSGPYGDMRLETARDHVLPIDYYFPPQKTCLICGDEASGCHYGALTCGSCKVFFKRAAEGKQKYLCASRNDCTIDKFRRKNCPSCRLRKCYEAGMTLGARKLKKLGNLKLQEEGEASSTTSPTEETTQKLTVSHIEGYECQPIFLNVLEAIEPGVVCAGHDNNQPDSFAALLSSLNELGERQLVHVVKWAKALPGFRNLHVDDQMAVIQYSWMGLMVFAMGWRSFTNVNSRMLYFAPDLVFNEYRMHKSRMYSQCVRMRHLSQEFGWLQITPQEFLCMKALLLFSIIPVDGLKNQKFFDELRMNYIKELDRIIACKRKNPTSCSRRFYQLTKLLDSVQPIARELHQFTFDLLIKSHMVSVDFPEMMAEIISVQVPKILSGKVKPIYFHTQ
In short: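 Stable MMTV-luciferase reporter in MDA-kb2 cells; note the promoter carries GR as well as AR response elements. 16 h compound treatment, 37C, 0% CO2; ONE-Glo luminescence endpoint.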

[16] = molecular target: Androgen receptor (Homo sapiens) (UniProt P10275); assay: qHTS assay to identify small molecule antagonists of the androgen receptor (AR) signaling pathway using the MDA cell line (AID 743042; further: nearly all actives have a fitted effect of over 55% in size; further: potency means the concentration at half of the fitted maximal effect)
In short: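 Antagonist mode: compounds plus R1881 agonist added to MDA-kb2 AR-luc cells, incubated 16 h at 37C. Luciferase reporter luminescence quantified, with multiplexed CellTiter-Fluor readout for cell viability.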

[17] = molecular target: Androgen receptor (Homo sapiens) (UniProt P10275); assay: qHTS assay to identify small molecule antagonists of the androgen receptor (AR) signaling pathway (AID 743035; active means well fitted inhibition curve with a large enough effect in the signal ratio in the repeat runs, not every such curve was filed as active; the % refers to the signal ratio; further: potency means the concentration at half of the fitted maximal effect)
In short: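 Reporter HEK293 cells were exposed to compounds and R1881 overnight (16 h, 37C); beta-lactamase activity was then quantified by FRET fluorescence.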

[18] = molecular target: Androgen receptor (Homo sapiens) (UniProt P10275); assay: qHTS assay to identify small molecule agonists of the androgen receptor (AR) signaling pathway (AID 743036; active means well fitted activation curve with a large enough effect in the signal ratio in the repeat runs, with a control signal flat, not every such curve was filed as active; the % refers to the signal ratio)
In short: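 Reporter line: GeneBLAzer AR-UAS-bla-GripTite (HEK293). Steps: plate cells, 4 h rest, add compounds, 16 h at 37C, add LiveBLAzer B/G substrate, 2 h at RT, read fluorescence.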

Row | SMILES | Potency [1] | Potency [2] | Potency [3] | Potency [4] | Potency [5] | outcome [6] | Potency [7] | outcome [8] | Potency [9] | Potency [10] | Potency [11] | Potency [12] | Potency [13] | Potency [14] | Potency [15] | Potency [16] | Potency [17] | Potency [18]
1 | Cc1c(Cl)cccc1Nc1ncccc1C(=O)O | inactive | inactive | inactive | inactive | inactive | inactive | inactive | inactive | inactive | inactive | inactive | inactive | inactive | inactive | – | – | – | –
2 | N=C(N)c1ccc(OCCCOc2ccc(C(=N)N)cc2Br)c(Br)c1 | inactive | inactive | inactive | inactive | inactive | inactive | inactive | inactive | inactive | 5960 nM (active) | 8410 nM (active) | 6680 nM (active) | inactive | inactive | – | – | – | –
3 | C/C=C1\NC(=O)[C@H]2CSSCC/C=C/[C@H](CC(=O)N[C@H](C(C)C)C(=O)N2)OC(=O)C(C(C)C)NC1=O (stereo partly drawn) | inactive | inactive | inactive | inactive | inactive | inactive | inactive | inactive | 2390 nM (active) | 1.3 nM (active) | 1.2 nM (active) | 1.7 nM (active) | 4770 nM (active) | 7500 nM (active) | inactive | inactive | – | –
4 | NCCC(=O)[N-][C@@H](Cc1cnc[nH]1)C(=O)O.[Zn] | inactive | inactive | inactive | inactive | inactive | inactive | inactive | inactive | inactive | inactive | inactive | inactive | inactive | inactive | – | – | – | –
5 | CC(=O)Nc1ccc(OC(=O)c2ccccc2O)cc1 | inactive | inactive | inactive | inactive | inactive | inactive | inactive | inactive | inactive | inactive | inactive | inactive | inactive | inactive | inactive | inactive | inactive | –
6 | Cc1ccc(S(=O)(=O)NC(=O)N[C@@H](C)Cc2ccccc2)cc1 | inactive | inactive | inactive | inactive | inactive | inactive | inactive | inactive | inactive | inactive | inactive | inactive | inactive | inactive | – | – | – | –
7 | C=C1CC[C@H](O)CC1=C/C=C1\CCC[C@]2(C)[C@@H]([C@H](C)CCCC(C)(C)O)CC[C@@H]12 | inactive | inactive | inactive | inactive | inactive | inactive | inactive | inactive | 10700 nM (active) | 5960 nM (active) | 6680 nM (active) | 5960 nM (active) | inactive | inactive | inactive | 26600 nM (active) | – | inactive
8 | COc1ccc(C2NC(=S)N3C(c4ccc(OC)c(OC)c4)NC(=S)N23)cc1OC (stereo not drawn) | inactive | inactive | inactive | inactive | inactive | inactive | inactive | inactive | inactive | 6.7 nM (active) | 10.6 nM (active) | 10.6 nM (active) | 239 nM (active) | 150 nM (active) | inactive | 75 nM (active) | – | –
9 | NC(=O)c1ccc[n+]([C@@H]2O[C@H](COP(=O)([O-])OP(=O)(O)OC[C@H]3O[C@@H](n4cnc5c(N)ncnc54)[C@H](O)[C@@H]3O)[C@@H](O)[C@H]2O)c1 | inactive | inactive | inactive | inactive | inactive | inactive | inactive | inactive | inactive | inactive | inactive | inactive | inactive | inactive | inactive | inactive | – | inactive
10 | CCN(CC)CCOc1ccc2nc(N(C)C)sc2c1 | inactive | inactive | inactive | inactive | inactive | inactive | inactive | inactive | inactive | 1190 nM (active) | 1680 nM (active) | 2110 nM (active) | inactive | inactive | – | – | – | –
11 | NC(N)=NCC1COc2ccccc2O1 (stereo not drawn) | inactive | inactive | inactive | inactive | inactive | inactive | inactive | inactive | inactive | inactive | inactive | inactive | inactive | inactive | – | – | – | –
12 | CC(=O)[C@@]1(O)CC[C@H]2[C@@H]3C=C(Cl)C4=CC(=O)CC[C@]4(C)[C@H]3CC[C@@]21C | inactive | inactive | inactive | inactive | inactive | inactive | inactive | inactive | inactive | 11900 nM (active) | 23700 nM (active) | 23700 nM (active) | inactive | inactive | 596 nM (active) | inactive | 674 nM (active) | –
13 | O=P(O)(O)OC[C@H]1O[C@](O)(COP(=O)(O)O)[C@@H](O)[C@@H]1O | inactive | inactive | inactive | inactive | inactive | inactive | inactive | inactive | inactive | inactive | inactive | inactive | inactive | inactive | – | – | – | –
